# Reference: PubChem BioAssay (NCATS)
# Records with an inconclusive call do not appear. Where a call stands in place of a potency, no number is given. Activity calls are given as the source filed them. Calls come from the whole dose curve; as a rule, active = well fitted inhibition curve with a large enough effect; inconclusive = small, poorly fitted or top-dose-only effect; inactive = flat fitted curve, though single readings scatter.
# What was measured:
# Assay in all cases: qHTS profiling for inhibitors of Plasmodium falciparum proliferation (AID 504749); note: nearly all actives have a fitted effect of over 60% in size
# Conditions in all cases: P. falciparum in erythrocytes, SYBR Green DNA, 72 h; series mostly up to 28.7 µM
# ECU = system: ECU
# How it was run: (§1)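 Three-day growth assay of blood-stage parasites in erythrocytes (0.3% parasitemia, 2.5% hematocrit) at 37 C, 5% CO2, quantified by SYBR Green DNA staining after overnight detergent lysis.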
# FAB9 = system: FAB9
# How it was run: as §1
# GB4 = system: GB4
# How it was run: as §1
# HB3 = system: HB3
# How it was run: as §1
# ICS = system: ICS
# How it was run: as §1
# JCK = system: JCK
# How it was run: as §1
# N140 = system: N140
# How it was run: as §1
# P93_24 = system: P93_24
# How it was run: as §1
# P94_40 = system: P94_40
# How it was run: as §1
# PAD = system: PAD
# How it was run: as §1
# Potency is the fitted concentration of half-maximal effect.
SMILES,Potency (ECU),Potency (FAB9),Potency (GB4),Potency (HB3),Potency (ICS),Potency (JCK),Potency (N140),Potency (P93_24),Potency (P94_40),Potency (PAD)
CCCCC(CC)CN=C(N)NC(N)=NCCCCCCN=C(N)NC(N)=NCC(CC)CCCC (centres undefined),1.12 µM (active),1.78 µM (active),1.51 µM (active),2.24 µM (active),0.316 µM (active),3.98 µM (active),1 µM (active),1.78 µM (active),1.26 µM (active),0.891 µM (active)
Nc1ccc(/C=C/c2ccc(N)cc2S(=O)(=O)O)c(S(=O)(=O)O)c1,inactive,inactive,inactive,inactive,inactive,inactive,inactive,inactive,inactive,inactive
Nc1cc(Cl)c(NC2=NCCN2)c(Cl)c1,inactive,inactive,inactive,inactive,inactive,inactive,inactive,inactive,inactive,inactive
CCCn1c(=O)[nH]c(=O)c2[nH]cnc21,inactive,inactive,inactive,inactive,inactive,inactive,inactive,inactive,inactive,inactive
CCCCOc1ccc(OCCCN2CCOCC2)cc1,inactive,inactive,inactive,inactive,inactive,inactive,inactive,inactive,inactive,inactive
Cc1c(C(N)=O)cc([N+](=O)[O-])cc1[N+](=O)[O-],inactive,inactive,inactive,inactive,inactive,inactive,inactive,inactive,inactive,inactive
CCN(CC)C(=O)N1CCN(C)CC1,inactive,inactive,inactive,inactive,inactive,inactive,inactive,inactive,inactive,inactive
OCc1ccccc1O,inactive,inactive,inactive,inactive,inactive,inactive,inactive,inactive,inactive,–
O=C(O)c1cc2cc(Cc3cccnc3)ccc2o1,inactive,inactive,inactive,inactive,inactive,inactive,inactive,inactive,inactive,inactive
NCCC(O)(P(=O)(O)O)P(=O)(O)O,inactive,inactive,inactive,inactive,inactive,inactive,inactive,inactive,inactive,inactive
COc1ccc(CCN2CCC(Nc3nc4ccccc4n3Cc3ccc(F)cc3)CC2)cc1,2 µM (active),3.16 µM (active),1.9 µM (active),4.47 µM (active),2.82 µM (active),6.31 µM (active),3.55 µM (active),2.82 µM (active),3.16 µM (active),3.98 µM (active)
CN1CCC[C@@H]1c1cccnc1,inactive,inactive,inactive,inactive,inactive,inactive,inactive,inactive,inactive,inactive
COc1cccc2c1C(=O)c1c(O)c3c(c(O)c1C2=O)C[C@@](O)(C(C)=O)C[C@@H]3O[C@H]1C[C@H](N)[C@H](O)[C@H](C)O1,8.91 µM (active),3.98 µM (active),1.9 µM (active),4.47 µM (active),1.41 µM (active),11.2 µM (active),4.47 µM (active),3.98 µM (active),3.55 µM (active),4.47 µM (active)
CC(C)(Oc1ccc(Cl)cc1)C(=O)O,inactive,inactive,inactive,inactive,inactive,inactive,inactive,inactive,inactive,inactive
CC1(C)CCC(NC(=O)[C@@H](N)CCC(=O)O)CC1,inactive,inactive,inactive,inactive,inactive,inactive,inactive,inactive,inactive,inactive
O=C(Nc1ccc(Cl)c(Cl)c1)C1CC1,inactive,inactive,inactive,inactive,inactive,inactive,inactive,inactive,inactive,inactive
NCCc1ccn[nH]1,inactive,inactive,inactive,inactive,inactive,inactive,inactive,inactive,inactive,inactive
COc1c2occc2c(OC)c2c(=O)cc(C)oc12,inactive,inactive,inactive,inactive,inactive,inactive,inactive,inactive,inactive,inactive
CCCCCCC[N+](CC)(CC)CCCCc1ccc(Cl)cc1,1.58 µM (active),3.55 µM (active),0.721 µM (active),2.51 µM (active),0.708 µM (active),3.16 µM (active),2.51 µM (active),2.24 µM (active),2 µM (active),3.98 µM (active)
C[N+]1(CCCCC[N+]2(C)CCCC2)CCCC1,inactive,inactive,inactive,inactive,inactive,inactive,inactive,inactive,inactive,inactive
CCCCOc1ccc(C(=O)CCN2CCCCC2)cc1,inactive,inactive,inactive,inactive,inactive,inactive,inactive,inactive,inactive,inactive
CN1C2CCC1CC(OC(=O)c1c[nH]c3ccccc13)C2 (centres undefined),inactive,inactive,inactive,inactive,inactive,inactive,inactive,inactive,inactive,inactive

SMILES,Potency (ECU),Potency (FAB9),Potency (GB4),Potency (HB3),Potency (ICS),Potency (JCK),Potency (N140),Potency (P93_24),Potency (P94_40),Potency (PAD)
C[C@]12CC[C@@H]3c4ccc(O)cc4CC[C@H]3[C@@H]1CC[C@@H]2O,inactive,inactive,inactive,inactive,inactive,inactive,inactive,inactive,inactive,inactive
C[C@H](O)C(=O)Nc1c(I)c(C(=O)NC(CO)CO)c(I)c(C(=O)NC(CO)CO)c1I,inactive,inactive,inactive,inactive,inactive,inactive,inactive,inactive,inactive,inactive
N[C@H](Cc1c[nH]c2ccccc12)C(=O)O,inactive,inactive,inactive,inactive,inactive,inactive,inactive,inactive,inactive,inactive
COC1=CC(=O)C[C@@H](C)[C@]12Oc1c(Cl)c(OC)cc(OC)c1C2=O,inactive,inactive,inactive,inactive,inactive,inactive,inactive,inactive,inactive,inactive
CCN1CCCC1=O,inactive,inactive,inactive,inactive,inactive,inactive,inactive,inactive,inactive,inactive
COCc1c(C(C)C)nc(C(C)C)c(/C=C/[C@@H](O)C[C@@H](O)CC(=O)O)c1-c1ccc(F)cc1,inactive,inactive,inactive,inactive,inactive,inactive,inactive,inactive,inactive,inactive
CCCN1CCCC[C@H]1C(=O)Nc1c(C)cccc1C,inactive,inactive,15.1 µM (active),inactive,inactive,inactive,inactive,inactive,inactive,inactive
CC(C)(CO)[C@@H](O)C(=O)NCCCO,inactive,inactive,inactive,inactive,inactive,inactive,inactive,inactive,inactive,inactive
CC(C)COC(=O)OCN1C(=O)CN(CCN2CC(=O)N(COC(=O)OCC(C)C)C(=O)C2)CC1=O,inactive,inactive,inactive,inactive,inactive,inactive,inactive,inactive,inactive,inactive
O=C(O)CCCCC(=O)O,inactive,inactive,inactive,inactive,inactive,inactive,inactive,inactive,inactive,inactive
N[C@H](CO)C(=O)O,inactive,inactive,inactive,inactive,inactive,inactive,inactive,inactive,inactive,inactive
CC(C)(C)CC(C)(C)c1ccc(O)c(Cc2ccc(Cl)cc2Cl)c1,2 µM (active),5.62 µM (active),0.849 µM (active),2 µM (active),0.316 µM (active),3.16 µM (active),0.794 µM (active),1.26 µM (active),1 µM (active),1 µM (active)
C1CCc2nnnn2CC1,inactive,inactive,inactive,inactive,inactive,inactive,inactive,inactive,inactive,inactive
CN(C)/N=N/c1nc[nH]c1C(N)=O,inactive,inactive,inactive,inactive,inactive,inactive,inactive,inactive,inactive,inactive
C[C@H]1[C@H](NC(=O)/C(=N/OC(C)(C)C(=O)O)c2csc(N)n2)C(=O)N1S(=O)(=O)O (stereo in doubt),inactive,inactive,inactive,inactive,inactive,inactive,inactive,inactive,inactive,inactive
NC(CO)(CO)CO,inactive,inactive,inactive,inactive,inactive,inactive,inactive,inactive,inactive,inactive
C#C[C@]1(OC(C)=O)CC[C@H]2[C@@H]3CCC4=C[C@@H](OC(C)=O)CC[C@@H]4[C@H]3CC[C@@]21C,inactive,inactive,inactive,inactive,inactive,inactive,inactive,inactive,inactive,inactive
O=C(OCCOCCO)c1ccccc1Nc1cccc(C(F)(F)F)c1,inactive,inactive,inactive,inactive,inactive,inactive,inactive,inactive,inactive,inactive
Nc1ccc(C(=O)O)cc1,inactive,inactive,inactive,inactive,inactive,inactive,inactive,inactive,inactive,inactive
CCCCCC=CCC=CCCCCCCCC(=O)OCC,inactive,inactive,inactive,inactive,inactive,inactive,inactive,inactive,inactive,inactive
O=C(COc1ccc(Cl)cc1)N1CCN(Cc2ccc3c(c2)OCO3)CC1,inactive,inactive,inactive,inactive,inactive,inactive,inactive,inactive,inactive,inactive
